CBX7 AlphaScr: CBX7 chromodomain binding inhibitors, primary screen, biochemical, AlphaScreen; Chromobox protein homolog 7 (Homo sapiens), O95931; AlphaScreen His6-CBX7 / biotin-H3K27me3 peptide binding; active compounds read low; normalised signal (fraction of DMSO) (no concentration beside the values); 66,000 compounds, 1.1% hits; in the data active = normalised signal below about 0.5
Target sequence (O95931 whole entry, looked up): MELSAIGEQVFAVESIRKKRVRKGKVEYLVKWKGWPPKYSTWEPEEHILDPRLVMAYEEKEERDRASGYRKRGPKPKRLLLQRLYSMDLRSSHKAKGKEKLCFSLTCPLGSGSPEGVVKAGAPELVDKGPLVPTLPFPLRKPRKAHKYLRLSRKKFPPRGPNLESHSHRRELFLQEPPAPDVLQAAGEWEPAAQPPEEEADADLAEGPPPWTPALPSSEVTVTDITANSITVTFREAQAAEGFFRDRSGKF
* hit, by the source's call. The full list was thinned out, with hits kept by preference.

For Cc1ccc(-c2noc(CN3CCOCC3)n2)cc1 the results were CBX7 AlphaScr 1.3.
O=C(CCN1C(=O)COc2ccccc21)NCc1ccccc1Cl was read as CBX7 AlphaScr 1.1.
CC(C(=O)c1ccccc1)C1(O)C(=O)N(C)c2ccccc21 (stereo not given) was read as CBX7 AlphaScr 1.
`Cc1ccc(C)c(-c2csc(Nc3ccc(Cl)cc3)n2)c1` gave CBX7 AlphaScr 0.99.
`Cc1n[nH]c(C)c1CCCCCCOc1ccc(F)cc1` gave CBX7 AlphaScr 1.
For CCOC(=O)c1cnc2ccccc2c1Nc1ccc(C(=O)OC)cc1 the results were CBX7 AlphaScr 1.
Screening CCc1ccc(Nc2cc(C(=O)N3CCCC3)c3ccccc3n2)cc1 returned CBX7 AlphaScr 1.1.
CCOc1ccc2nc(C)cc(Nc3cccc(OC)c3)c2c1 was read as CBX7 AlphaScr 1.1.
Screening CC(C(=O)NC1CCCCC1)C1Sc2ccccc2NC1=O (stereo not given) returned CBX7 AlphaScr 1.
`COc1ccc(Cn2c(CCC(=O)N3CCOCC3)nc3cccnc32)cc1` gave CBX7 AlphaScr 1.
COc1ccc(-c2nc(-c3cccs3)c(-c3cccs3)[nH]2)cc1OC was read as CBX7 AlphaScr 0.45*.
Screening C=CCN(CC=C)S(=O)(=O)c1ccc(C(=O)Nc2nnc(-c3ccc(Cl)s3)o2)cc1 returned CBX7 AlphaScr 0.37*.
Oc1ccc(Cl)cc1-c1cc(C(F)(F)F)on1 was read as CBX7 AlphaScr 1.1.
COc1ccc(C(=O)Nc2ccc(NC(=O)c3ccccc3)c(C)c2)cc1 was read as CBX7 AlphaScr 1.3.
For COc1ccc(CCNc2nc(-c3ccc(Cl)cc3)cs2)cc1OC the results were CBX7 AlphaScr 0.92.
`CCOc1ccc(-c2nc(CSCC(=O)NCCCN3CCOCC3)c(C)o2)cc1` gave CBX7 AlphaScr 1.1.
CC(C)N(Cc1ccccc1)S(=O)(=O)c1ccc(C(=O)Nc2nnc(-c3cccs3)o2)cc1 was read as CBX7 AlphaScr 0.88.
Screening Cc1cc(NC(=O)CSc2nnc(CNC(=O)COc3ccc(Cl)cc3)o2)no1 returned CBX7 AlphaScr 0.21*.
COc1ccc(OCc2nn3c(-c4ccccc4Cl)nnc3s2)cc1 was read as CBX7 AlphaScr 0.98.
`Cc1cccc(-c2nc(Nc3cc(F)ccc3C)c3ccccc3n2)c1` gave CBX7 AlphaScr 1.
Screening COc1cccc(NS(=O)(=O)c2ccc3[nH]cc(C(=O)N(CC(C)C)CC(C)C)c(=O)c3c2)c1 returned CBX7 AlphaScr 0.87.
Cc1c(NC(=O)c2ccccc2F)cccc1-c1nc2ccccc2s1 was read as CBX7 AlphaScr 1.1.
Cc1ccccc1NCC(O)Cn1c(C)c(C)c2ccccc21 (stereo not given) was read as CBX7 AlphaScr 0.81.
For CCCCN(C)S(=O)(=O)c1ccc(C(=O)Nc2nnc(-c3ccccc3Cl)o2)cc1 the results were CBX7 AlphaScr 0.91.
Screening CC1(C)CC(=O)c2c(oc3ccc(NS(=O)(=O)c4cc(Cl)ccc4Cl)cc23)C1 returned CBX7 AlphaScr 1.1.
For Cc1cccnc1NC(c1ccccc1)c1ccc2cccnc2c1O (stereo not given) the results were CBX7 AlphaScr 0.032*.
For CCOc1ccc(NC(=O)c2c(NCc3ccc(OC)c(OC)c3)sc3c2CCCC3)cc1 the results were CBX7 AlphaScr 0.57.
C=CCc1ccccc1OCC(O)CN1CCC(C)CC1 (stereo not given) was read as CBX7 AlphaScr 1.5.
COCc1nc2ccccc2n1CCOc1ccc2ccccc2c1 was read as CBX7 AlphaScr 0.97.
For O=C(Nc1nc(SCc2ccccc2Cl)ns1)c1ncn[nH]1 the results were CBX7 AlphaScr 0.053*.
`Cc1cc(C)c(-c2csc(NC(=O)c3cccc(Oc4ccccc4)c3)n2)c(C)c1` gave CBX7 AlphaScr 1.1.
For O=C(Nc1ccc2[nH]c(=O)[nH]c2c1)c1ncn[nH]1 the results were CBX7 AlphaScr 0.39*.
Screening O=C(NC(c1ccccc1)c1ccccc1)C1CCCN(S(=O)(=O)c2cccc3cccnc23)C1 (stereo not given) returned CBX7 AlphaScr 0.88.
`OC1CCCCc2c1[nH]c1ccc(C3CCCCC3)cc21` (stereo not given) gave CBX7 AlphaScr 0.72.
`CCc1cc2c(=O)c(-c3nc4ccccc4n3C)c(C)oc2c(CN2CCCCC2)c1O` gave CBX7 AlphaScr 0.99.
`CC1CCCC(NC(=O)C2c3ccccc3C(=O)N2CCc2ccccc2)C1C` (stereo not given) gave CBX7 AlphaScr 1.1.
O=C(CS(=O)(=O)c1nc(-c2ccccc2)cn1-c1ccc(Cl)cc1)Nc1ccccc1F was read as CBX7 AlphaScr 0.48*.
For CCN1CCN(c2oc(COc3ccccc3)nc2C#N)CC1 the results were CBX7 AlphaScr 0.95.
`COc1ccc(-c2nc3cc(C)ccn3c2Nc2ccccc2C)cc1` gave CBX7 AlphaScr 0.78.
For O=C(Nc1ccc(-c2nc3ncccc3o2)cc1)c1ccccc1Cl the results were CBX7 AlphaScr 0.8.
CCCCN(CCCC)S(=O)(=O)c1ccc(C(=O)Nc2nc3c(s2)COc2ccccc2-3)cc1 was read as CBX7 AlphaScr 0.96.
Screening O=[N+]([O-])c1ccc(-c2nc(-c3ccccc3)c(-c3ccc(F)cc3)[nH]2)cc1 returned CBX7 AlphaScr 0.66.
Cc1nnc(NC(=O)CSc2nnc(CNC(=O)COc3ccc(Cl)cc3)o2)s1 was read as CBX7 AlphaScr 0.85.
CCOc1ccc(C2CC(=O)Nc3cc(OC)c(OC)cc32)cc1OC (stereo not given) was read as CBX7 AlphaScr 0.81.
`CCC(=O)Nc1nc(C)c(-c2csc(Nc3ncccn3)n2)s1` gave CBX7 AlphaScr 1.1.
Screening Cc1nnc(NC(=O)c2ccc(S(=O)(=O)N3CCCCC3)cc2)o1 returned CBX7 AlphaScr 0.021*.
For O=C(Cn1ccc2ccccc2c1=O)NCCC(=O)N1CCCC1 the results were CBX7 AlphaScr 0.96.
Cc1ccccc1NCc1nc2ccccc2n1C was read as CBX7 AlphaScr 1.
`CCOc1ccc2nc(N3CCCC(C(=O)N4CCN(c5ncccn5)CC4)C3)sc2c1` (stereo not given) gave CBX7 AlphaScr 0.94.
`COc1ccc2[nH]c(C)c(CCNCC(C)Cc3ccc4c(c3)OCO4)c2c1` (stereo not given) gave CBX7 AlphaScr 0.34*.
For Cc1ccc(-c2cc(-c3c[nH]c4ccccc34)[nH]n2)cc1 the results were CBX7 AlphaScr 0.75.
Screening COc1ccc(-c2nnc(NC(=O)c3ccc(Cl)cc3)o2)cc1 returned CBX7 AlphaScr 0.55.
For O=C1CC(N2CCN(CCO)CC2)C(=O)N1c1ccc(F)cc1 (stereo not given) the results were CBX7 AlphaScr 0.86.
For COc1cc(C(=O)Nc2ccccn2)cc(OC)c1OC the results were CBX7 AlphaScr 1.1.
